What follows are molecules tested on LOC_OS01G60330-cb001 (assay: thermal shift delta Tm vs DMSO control; higher = stronger stabilization (binding)). Details: 12.5 µM; protein concentration 2 µM.
In short: (§1)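 Compounds dissolved in DMSO were added to purified rice kinase domain constructs, which had been expressed in E. coli, for differential scanning fluorimetry. Each well held 19.5 μl of 2 μM kinase in 100 mM potassium phosphate pH 7.5, 150 mM NaCl, 10% glycerol and 5 × SYPRO Orange. Fluorescence was followed from 25°C to 95°C at a rate of 0.05°C/s. Shifts in Boltzmann-fitted melting temperature are triplicate means relative to DMSO-only protein.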

| Structure (SMILES) | thermal shift delta Tm |
| --- | --- |
| COc1ccc(CC(=O)Nc2nc3c(s2)CCc2ccccc2-3)cc1OC | 0.9 °C |
| CNS(=O)(=O)Nc1nccc(Cc2c(C)c3ccc(Oc4ncccn4)cc3oc2=O)c1F | 0.33 °C |
| C[C@H](NC(=O)/C(C#N)=C/c1cccc(Br)n1)c1ccccc1 | 0.03 °C |
| COc1ccc(COc2cc3oc(=O)c4cc(C(C)O)ccc4c3cc2OC)cc1 (centres undefined) [Palomid 529 (P529)] | 1.07 °C |
| CC(C)(C)Cn1c(N)nc2ccc(-c3[nH]c(C(C)(C)C)nc3-c3ccc(F)cc3)nc21 | -0.79 °C |
| COc1ccccc1-c1cc(Nc2cccc(CS(N)(=O)=O)c2)ncn1 | 0.45 °C |
| Cn1cnc(N)c2ncnc1-2 [3-Methyladenine (3-MA)] | 1.27 °C |
| C=CC(=O)N[C@H]1CCOC[C@H]1Nc1ncc2cc(-c3c(Cl)c(OC)cc(OC)c3Cl)ccc2n1 | -0.43 °C |
| CCS(=O)(=O)Nc1ccc2c(c1)/C(=C(/Nc1ccc(CN3CCCCC3)cc1)c1ccccc1)C(=O)N2 [Hesperadin] | 4.08 °C |
| Cc1cc(Nc2cc(N3CCN(C)CC3)nc(/C=C/c3ccccc3)n2)n[nH]1 [ENMD-2076 L-(+)-Tartaric acid] | 8.71 °C |
| Cc1ccc(F)c(NC(=O)Nc2ccc(-c3cccc4[nH]nc(N)c34)cc2)c1 [Linifanib (ABT-869)] | 4 °C |
| CO[C@H]1C[C@@H]2CC[C@@H](C)[C@@](O)(O2)C(=O)C(=O)N2CCCC[C@H]2C(=O)O[C@H]([C@H](C)C[C@@H]2CC[C@@H](OCCO)[C@H](OC)C2)CC(=O)[C@H](C)/C=C(\C)[C@@H](O)[C@@H](OC)C(=O)[C@H](C)C[C@H](C)/C=C/C=C/C=C/1C [Everolimus (RAD001)] | 1.72 °C |
| CCCCCCCCCCCCCCCCn1cc[n+](Cc2ccccc2)c1C | 0.5 °C |
| O=C(/C=C/c1ccc(O)c(O)c1)c1ccc(O)cc1O [Butein] | 7.74 °C |
| NC(=O)c1ncn([C@@H]2O[C@H](CO)[C@@H](O)[C@H]2O)c1N [AICAR (Acadesine)] | 0.61 °C |
| COCCOc1ccc2c(c1)ncn2-c1ccc2cccc(N3CCC(N)CC3)c2n1 | 0.82 °C |
| CCCCCCCCCCCCCCCCCCOP(=O)([O-])OC1CC[N+](C)(C)CC1 [Perifosine (KRX-0401)] | -0.68 °C |
| COc1ccc(-c2ccc3c(N4CCOCC4)nc(N4C[C@@H](C)O[C@@H](C)C4)nc3n2)cc1CO | 0.67 °C |
| Cc1cc(Nc2nc(N[C@@H](C)c3ccc(F)cc3)c(C#N)cc2F)n[nH]1 | 7.34 °C |

| Structure (SMILES) | thermal shift delta Tm |
| --- | --- |
| O=c1nc(N2CCOCC2)oc2c(-c3cccc4c3sc3ccccc34)cccc12 | -0.13 °C |
| Cn1cc(-c2ccc3nnc(C(F)(F)c4ccc5ncccc5c4)n3n2)cn1 | 1.1 °C |
| Cc1cc(C(C)Nc2ccccc2)c2nc(N3CCOCC3)cc(=O)n2c1 (centres undefined) | 1.22 °C |
| COc1cc(N2CCC(N(C)C)CC2)ccc1Nc1ncc(Cl)c(Nc2ccccc2P(C)(C)=O)n1 | 0.43 °C |
| CC(C)c1cnn2c(NCc3ccccc3)cc(NCCCCCCN)nc12 | 0.42 °C |
| Cc1cc([C@@H](C)Nc2ccccc2C(=O)O)c2nc(N3CCOCC3)cc(=O)n2c1 | 0.75 °C |
| CC(C)NC(=O)C1CCC(n2c(NC(=O)c3ccc(F)cc3)nc3ccc(CN4CCC(C(C)(C)O)CC4)cc32)CC1 (centres undefined) [Belizatinib (TSR-011)] | 1.95 °C |
| COc1ccc(-c2ccc3ncc4c(c3c2)n(-c2ccc(N3CCNCC3)c(C(F)(F)F)c2)c(=O)n4C)cn1 | 0.66 °C |
| CN1CCN(c2ccc3nc(-c4c(N)c5c(F)cccc5[nH]c4=O)[nH]c3c2)CC1 [Dovitinib (TKI-258, CHIR-258)] | 10.3 °C |
| NC(=O)c1ccc2nc(-c3ccc(Oc4ccc(Cl)cc4)cc3)[nH]c2c1 [Chk2 Inhibitor II (BML-277)] | 1.95 °C |
| CC1(C)OCCn2c1nc1c(N3CCOCC3)nc(-c3cnc(N)nc3)nc12 | 5.04 °C |
| C=CC(=O)Nc1cccc(Nc2nc(Nc3ccc(OCCOC)cc3)ncc2F)c1 | 8.86 °C |
| NC(=O)c1cnc(N[C@@H]2CCCC[C@@H]2N)nc1Nc1cccc(-n2nccn2)c1 | 0.94 °C |
| CNC(=O)c1cc(Oc2ccc3nc(N[C@@H]4CCCC[C@H]4O)sc3c2)ccn1 | 0.59 °C |
| CCn1c2ccccc2c2cc(Nc3ccnc(NCCCN4CCOCC4)n3)ccc21 | 1.04 °C |
| CCC(=O)Nc1cccc(Oc2nc(Nc3ccc(N4CCN(C)CC4)cc3OC)ncc2Cl)c1 | 1.08 °C |
| CN1CCN(c2nc(C3=C(c4c[nH]c5ccccc45)C(=O)NC3=O)c3ccccc3n2)CC1 [Sotrastaurin] | 0.97 °C |
| C=CCc1ccc(O)c(-c2ccc(O)c(CC=C)c2)c1 [Honokiol] | 0.73 °C |

What follows are molecules tested on LOC_OS01G60700-cb002 in the same assay as above. Details: 12.5 µM; protein concentration 2 µM.
In short: as §1

| Structure (SMILES) | thermal shift delta Tm |
| --- | --- |
| COc1ccc(CC(=O)Nc2nc3c(s2)CCc2ccccc2-3)cc1OC | 0.11 °C |
| CNS(=O)(=O)Nc1nccc(Cc2c(C)c3ccc(Oc4ncccn4)cc3oc2=O)c1F | 1.34 °C |
| C[C@H](NC(=O)/C(C#N)=C/c1cccc(Br)n1)c1ccccc1 | -0.53 °C |
| COc1ccc(COc2cc3oc(=O)c4cc(C(C)O)ccc4c3cc2OC)cc1 (centres undefined) [Palomid 529 (P529)] | 1.23 °C |
| CC(C)(C)Cn1c(N)nc2ccc(-c3[nH]c(C(C)(C)C)nc3-c3ccc(F)cc3)nc21 | 0.1 °C |
| COc1ccccc1-c1cc(Nc2cccc(CS(N)(=O)=O)c2)ncn1 | 1.21 °C |
| Cn1cnc(N)c2ncnc1-2 [3-Methyladenine (3-MA)] | 0.77 °C |
| C=CC(=O)N[C@H]1CCOC[C@H]1Nc1ncc2cc(-c3c(Cl)c(OC)cc(OC)c3Cl)ccc2n1 | -0.29 °C |
| CCS(=O)(=O)Nc1ccc2c(c1)/C(=C(/Nc1ccc(CN3CCCCC3)cc1)c1ccccc1)C(=O)N2 [Hesperadin] | 0.7 °C |
| Cc1cc(Nc2cc(N3CCN(C)CC3)nc(/C=C/c3ccccc3)n2)n[nH]1 [ENMD-2076 L-(+)-Tartaric acid] | 1.16 °C |
| Cc1ccc(F)c(NC(=O)Nc2ccc(-c3cccc4[nH]nc(N)c34)cc2)c1 [Linifanib (ABT-869)] | 2.06 °C |
| CO[C@H]1C[C@@H]2CC[C@@H](C)[C@@](O)(O2)C(=O)C(=O)N2CCCC[C@H]2C(=O)O[C@H]([C@H](C)C[C@@H]2CC[C@@H](OCCO)[C@H](OC)C2)CC(=O)[C@H](C)/C=C(\C)[C@@H](O)[C@@H](OC)C(=O)[C@H](C)C[C@H](C)/C=C/C=C/C=C/1C [Everolimus (RAD001)] | 0.6 °C |
| CCCCCCCCCCCCCCCCn1cc[n+](Cc2ccccc2)c1C | -2.72 °C |
| O=C(/C=C/c1ccc(O)c(O)c1)c1ccc(O)cc1O [Butein] | 1.12 °C |
| NC(=O)c1ncn([C@@H]2O[C@H](CO)[C@@H](O)[C@H]2O)c1N [AICAR (Acadesine)] | 0.92 °C |
| COCCOc1ccc2c(c1)ncn2-c1ccc2cccc(N3CCC(N)CC3)c2n1 | 0.15 °C |
| CCCCCCCCCCCCCCCCCCOP(=O)([O-])OC1CC[N+](C)(C)CC1 [Perifosine (KRX-0401)] | -0.73 °C |
| COc1ccc(-c2ccc3c(N4CCOCC4)nc(N4C[C@@H](C)O[C@@H](C)C4)nc3n2)cc1CO | 0.28 °C |
| Cc1cc(Nc2nc(N[C@@H](C)c3ccc(F)cc3)c(C#N)cc2F)n[nH]1 | 0.15 °C |

| Structure (SMILES) | thermal shift delta Tm |
| --- | --- |
| O=c1nc(N2CCOCC2)oc2c(-c3cccc4c3sc3ccccc34)cccc12 | -0.9 °C |
| Cn1cc(-c2ccc3nnc(C(F)(F)c4ccc5ncccc5c4)n3n2)cn1 | 1.32 °C |
| Cc1cc(C(C)Nc2ccccc2)c2nc(N3CCOCC3)cc(=O)n2c1 (centres undefined) | 0.52 °C |
| COc1cc(N2CCC(N(C)C)CC2)ccc1Nc1ncc(Cl)c(Nc2ccccc2P(C)(C)=O)n1 | 0.89 °C |
| CC(C)c1cnn2c(NCc3ccccc3)cc(NCCCCCCN)nc12 | 0.03 °C |
| Cc1cc([C@@H](C)Nc2ccccc2C(=O)O)c2nc(N3CCOCC3)cc(=O)n2c1 | 0.5 °C |
| CC(C)NC(=O)C1CCC(n2c(NC(=O)c3ccc(F)cc3)nc3ccc(CN4CCC(C(C)(C)O)CC4)cc32)CC1 (centres undefined) [Belizatinib (TSR-011)] | 0.11 °C |
| COc1ccc(-c2ccc3ncc4c(c3c2)n(-c2ccc(N3CCNCC3)c(C(F)(F)F)c2)c(=O)n4C)cn1 | 0.68 °C |
| CN1CCN(c2ccc3nc(-c4c(N)c5c(F)cccc5[nH]c4=O)[nH]c3c2)CC1 [Dovitinib (TKI-258, CHIR-258)] | 1.43 °C |
| NC(=O)c1ccc2nc(-c3ccc(Oc4ccc(Cl)cc4)cc3)[nH]c2c1 [Chk2 Inhibitor II (BML-277)] | -0.56 °C |
| CC1(C)OCCn2c1nc1c(N3CCOCC3)nc(-c3cnc(N)nc3)nc12 | 0.81 °C |
| C=CC(=O)Nc1cccc(Nc2nc(Nc3ccc(OCCOC)cc3)ncc2F)c1 | 1.84 °C |
| NC(=O)c1cnc(N[C@@H]2CCCC[C@@H]2N)nc1Nc1cccc(-n2nccn2)c1 | 1.04 °C |
| CNC(=O)c1cc(Oc2ccc3nc(N[C@@H]4CCCC[C@H]4O)sc3c2)ccn1 | 1.46 °C |
| CCn1c2ccccc2c2cc(Nc3ccnc(NCCCN4CCOCC4)n3)ccc21 | 0.87 °C |
| CCC(=O)Nc1cccc(Oc2nc(Nc3ccc(N4CCN(C)CC4)cc3OC)ncc2Cl)c1 | 1.14 °C |
| CN1CCN(c2nc(C3=C(c4c[nH]c5ccccc45)C(=O)NC3=O)c3ccccc3n2)CC1 [Sotrastaurin] | 0.76 °C |
| C=CCc1ccc(O)c(-c2ccc(O)c(CC=C)c2)c1 [Honokiol] | 1.34 °C |

— the supplement of paper PMC9694430
